Experimental data reported in PubChem BioAssay.

biological target: Torsin-1A (Homo sapiens) (UniProt O14656); assay: torsin A mutant lysate binding on microarrays – cell lysate, small-molecule microarray, COS7 lysate, 635/667 nm fluorescence, primary screen (AID 1150); settings: COS7 hTOR1A mutant lysate, 635 nm fluorescence, higher = more signal;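 note: score pools 667 nm emission and signal to noise measuring lysate protein binding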
Sequence (O14656 whole entry, looked up): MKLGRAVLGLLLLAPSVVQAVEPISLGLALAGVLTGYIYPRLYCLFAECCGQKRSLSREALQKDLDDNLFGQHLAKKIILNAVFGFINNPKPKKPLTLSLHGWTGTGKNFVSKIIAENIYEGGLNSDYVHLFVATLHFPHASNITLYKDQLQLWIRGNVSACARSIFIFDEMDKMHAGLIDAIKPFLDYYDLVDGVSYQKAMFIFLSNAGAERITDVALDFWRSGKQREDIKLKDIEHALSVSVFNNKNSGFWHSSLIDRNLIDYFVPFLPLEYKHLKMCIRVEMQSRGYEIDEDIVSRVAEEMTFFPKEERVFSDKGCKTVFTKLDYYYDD

SMILES	composite z-score
COCCCNC(=O)[C@@H]1c2ccccc2C(=O)N(C2Cc3ccccc3C2)[C@H]1c1ccc(CO)cc1	-0.184
COc1ccc([Si](C)(C)[C@H]2[C@H](CCO)O[C@@]3(C(=O)N(Cc4ccccc4)c4ccc(N5CCOC5=O)cc43)[C@@H]2C)cc1	-0.12
C[C@@]12COC[C@]13C=C(Br)[C@H](C2)[C@@]1(CO1)C3=O	-0.55
Nc1cc(Br)ccc1C(=O)O	0.474
COC(=O)[C@@]1(Cc2ccccc2)[C@H]2c3cc(C(=O)N(C)C)n(CCn4cc([N+](=O)[O-])nc4C)c3C[C@H]2CN1C(=O)c1ccccc1	0.464
C=C(/C(=C/C[C@@H](OC(C)=O)c1ccc(CO)o1)c1cc(C(=O)OC)ccc1OC)C(C)C	0.549
CC(C)C(=C=CC[C@H](O)c1cccc(OCCO)c1)CCO	0.15
C=CCN1C(=O)[C@]2(O[C@H](CCO)[C@@H]([Si](C)(C)c3ccc(OC)cc3)[C@@H]2C)c2cc(NC(=O)c3ccc(OC)cc3)ccc21	0.726
CC(=O)NCCCC[C@@H]1NC(=O)[C@@H]2C[C@H](C(=O)NCCCCCCN)[C@H](c3cccc(OCCO)c3)N2C1=O	0.464
CN(C)CCCCNC(=O)[C@H]1C[C@H]2C(=O)N[C@@H](CCCC[N+](C)(C)C)C(=O)N2[C@H]1c1ccc(O)cc1	0.97
CC(C)N1CC=CC23O[C@@H]4/C=C\CCCOC(=O)C4[C@H]2C(=O)N(CCCCCCO)[C@@H]3C1=O (stereo not given in full)	0.55
O=C(CS)NCCCCCCNC(=O)[C@@H]1C[C@@H]2C(=O)NCC(=O)N2[C@@H]1c1ccc(O)cc1	-0.814
COc1ccc([Si](C)(C)[C@H]2[C@H](CCO)O[C@@]3(C(=O)N(Cc4ccccc4)c4ccc(N5C(=O)c6ccccc6Oc6ccccc65)cc43)[C@@H]2C)cc1	0.102
NC(=O)[C@H]1[C@@H]2C(=O)O[C@@H](c3ccccc3)[C@@H](c3ccccc3)N2[C@@H](c2ccc(O)cc2)[C@]12C(=O)Nc1ccccc12	-1.73
[N-]=[N+]=NCc1ccccc1[C@@H]1OC(c2ccc(OCCCO)cc2)=N[C@]1(Cc1ccccc1)C(=O)NCCN1CCOCC1	0.818
O=C1C2C=CC(C(O)c3ccc4c(c3)OCO4)N(Nc3ccccc3)C2C(=O)N1c1ccccc1 (stereo not given)	0.426
O=C(CS)NCCCCCNC(=O)[C@@H]1C[C@@H]2C(=O)N[C@@H](Cc3ccccc3)C(=O)N2[C@@H]1c1cccc(OCCO)c1	1.31
NCCCCCNC(=O)[C@@H]1C[C@@H]2C(=O)N3CCC[C@H]3C(=O)N2[C@@H]1c1ccc(O)cc1	1.1
COc1cc(NN2C(C(O)c3ccccc3)C=CC3C(=O)N(C)C(=O)C32)cc(OC)c1OC (stereo not given)	0.576
CC=CC(O)C1C=CC2C(=O)NC(=O)C2N1Nc1ccccn1 (stereo not given)	-0.164
COCCOC(=O)N1C(=O)[C@@]2(c3ccccc31)[C@H](c1ccccc1OCCO)N1[C@H](c3ccccc3)[C@H](c3ccccc3)OC(=O)[C@H]1[C@@H]2C(N)=O	1.07
COc1cc(NN2C(C(O)c3ccc(I)cc3)C=CC3C(=O)N(c4ccccc4)C(=O)C32)cc(OC)c1OC (stereo not given)	0.743
[N-]=[N+]=NCc1ccccc1[C@@H]1OC(c2ccc(OCCCO)cc2)=N[C@]1(Cc1ccccc1N=[N+]=[N-])C(=O)NCCN1CCOCC1	1.01
C=C(/C(=C/C[C@H](OC(=O)c1ccncc1)c1ccccc1OCCO)c1cnc2ccccc2c1)C(C)C	1.07
C=CCNC(=O)[C@@H]1[C@H]2C(=O)O[C@H](c3ccccc3)[C@H](c3ccccc3)N2[C@H](c2ccc(OCCO)cc2)[C@@]12C(=O)N(C(=O)OCCOC)c1ccc(C#CCCO)cc12	0.582
C=C[C@H](C)[C@H](OC(=O)Nc1ccc(OC)cc1)c1ccc(OCCO)cc1	0.0508
COc1ccc(C#Cc2ccc3c(c2)[C@]2(C(=O)N3)[C@H](C(=O)N3CCCCCCC3)[C@H]3C(=O)O[C@H](c4ccccc4)[C@H](c4ccccc4)N3[C@@H]2c2ccc(O)cc2)cc1	1.42
NCCCCCNC(=O)[C@H]1C[C@H]2C(=O)N[C@@H](Cc3ccccc3)C(=O)N2[C@H]1c1ccc(O)cc1	0.842
CC(C)c1ccc(NN2C(C(O)Cc3ccccc3)C=CC3C(=O)N(c4ccccc4)C(=O)C32)cc1 (stereo not given)	0.815
Cc1ccc(S[C@]2(C(=O)NCc3ccccc3)CC(=O)N(Cc3cc(C(F)(F)F)cc(C(F)(F)F)c3)[C@@H]2c2ccc(CO)cc2I)cc1	-0.298
